Out of some 65,000 compounds screened, about 2,100 (3.2%) showed an effect of 50% or more. The median lay at about -52%. Only a selection was taken, and strong results are over-represented in it overall.
Tested on: Plasmodium falciparum
Test: Screen against P. falciparum Asexual Blood Stage (ABS), at 5uM
Assay type: functional, Dd2
Settings: tested at 5 uM

SMILES | INHIBITION [%]
Cc1ccccc1C(C)N(C)Cc1nc2c(cnn2C)c(=O)[nH]1 (stereo not given) | -198
COc1ccc(CNC(C)c2cccc(Cl)c2)c(OC)c1OC (stereo not given) | 43.3
CC(C)(CNC1CCCN(Cc2ccccc2F)C1)CN1CCOCC1 (stereo not given) | 56.4
Cc1ccc(CS(=O)(=O)NCc2ccco2)cc1 | -31.4
Cc1ccc(OC2(C(=O)N(C)Cc3ccoc3)CCNCC2)cc1 | 63.5
CN(C)CC1(O)CCCN(C(=O)Cc2ccc(Cl)c(Cl)c2)C1 (stereo not given) | 58.9
Cc1cnn(C2CN(CC(O)c3ccccc3)C2)c1 (stereo not given) | 40.9
CC1(C)CN(CCC(=O)NCc2cccc(Cl)c2)CC[C@]1(C)O | 53.1
Cn1ccnc1C(=O)N[C@@H]1CN(CC2CCOCC2)[C@@H]2CCCO[C@@H]21 | -60
O=C(c1ccc2[nH]ccc2c1)N1Cc2nc(CN3CCCCC3)oc2C1 | -72.8
CC(C)(C)[S+]([O-])CCNC(=O)c1ccc(Cl)c2cccnc12 (stereo not given) | -46.8
CN(C)CCN1C[C@@H]2CN(c3ccccc3)C[C@@H]2C1=O | -41.2
Cc1cccc(OCc2nnc(SCC3CCCN(C)C3)o2)c1 (stereo not given) | 28.5
CCOc1cc(C(=O)N2CCCC2)cc2occc12 | -69.7
COc1cc(CNCc2ccc(C(C)O)cc2)cc2c1OCO2 (stereo not given) | 9.88
CN1CCOC(CNCc2csc(C3CCCC3)n2)C1 (stereo not given) | -14.3
CC(=O)N1N=C(COc2ccc3c(c2)OCO3)OC1c1cccc(Cl)c1 (stereo not given) | -125
CSCC(CCO)NC(=O)c1cccc(F)c1Cl (stereo not given) | 9.25
COc1ccccc1CN1C[C@@H]2COC[C@]2(COCc2ccncc2)C1 | 55.3
O=C(O)c1ccccc1-c1ccc(CNC(=O)C2CCOCC2)cc1 | -63.2
O=C(C(CNCc1ccccn1)c1ccccc1)N1CCOCC1 (stereo not given) | -29.2
Fc1cccc(F)c1Cn1c(C2CCCNC2)cc2cccnc21 (stereo not given) | 66.1

SMILES | INHIBITION [%]
COc1ccc(C(=O)C2CCCN(c3cc(C#N)ccn3)C2)cc1F (stereo not given) | -126
CN(C)C(=O)NCc1ncn2c1CN(Cc1cccs1)CCC2 | -61.4
COCCN1C[C@H]2[C@@H](C1)N(Cc1ccc(C)o1)CC[C@H]2OC | -41.6
O=C(c1ccccc1)N1C[C@@H]2CCCO[C@@H]2[C@H](N2CCCC2)C1 | -41.1
CNC(=O)c1cnc(C=Cc2cc(OC)c(O)c(OC)c2)s1 | -64.8
CCN1CCC2(C=C(C(=O)N(C)C)c3ccccc32)CC1 | -0.272
COCC(=O)N1C[C@H]2CNC[C@@]2(C(=O)NCc2cc(C)n[nH]2)C1 | 4.75
Fc1ccc(OCCNC2CCN(Cc3ccccn3)CC2)c(F)c1 | 69.8
Cc1nc(C2(O)CCCNCC2)sc1CCOc1ccc(F)cc1 (stereo not given) | 34.5
CS(=O)(=O)N1C[C@H]2CC[C@@H](C1)N(C/C=C/c1ccc(F)cc1)C2 | -43.1
O=C(O)c1cc(-c2ccc3c(c2)OCO3)cc(S(=O)(=O)NC2CC2)c1 | -33.6
O=C([C@H]1CCCN1)N1CC2(CCNCC2)c2cc(Cl)ccc21 | 60.3
O=c1[nH]c2nc(N3CCSCC3)ncc2c(=O)n1-c1ccc(F)cc1 | -26.3
CC(c1nc(-c2ccccc2)no1)N1CCc2c(ncn2C2CC2)C1 (stereo not given) | -19.5
CN(C)C(=O)CCNC(=O)Nc1sc2ccccc2c1Cl | -22.3
CNC(=O)c1cn2cc(-c3cccc(Cl)c3)n(CC=C(C)C)c(=O)c2n1 | 56.6
CC(C)c1noc(CN(Cc2ccccc2)C2CC2)n1 | -119
CCOC(=O)N1CCCC2(CCN(Cc3ccccc3C#N)C2)C1 (stereo not given) | -71.9
FC(F)(F)c1cccc(OC2CCN(Cc3ncc[nH]3)CC2)c1 | -23
Cc1nn(C)c(C)c1-c1ccnc(N(C)Cc2noc(C(C)C)n2)n1 | -25.3
COc1ccc(-c2cnc(N)nc2C2CCCNC2)cc1 (stereo not given) | -91.8
CN1CCN(c2nccc(-c3cncnc3C3CCCCC3)n2)CC1 | 62.3

SMILES | INHIBITION [%]
Cc1cc(NC(=O)C(C)N2CCN(c3ccc(C#N)cc3F)CC2)no1 (stereo not given) | -124
CN(Cc1nccn1C)C1CCCN(CCCc2ccccc2)C1 (stereo not given) | 63.9
CN(C)C(=O)N1CCC(c2nc3ccc(-c4ccccc4)cn3n2)CC1 | -52.3
CC(=O)N1C[C@H](NS(=O)(=O)Cc2cccc(Cl)c2)[C@@H](C(C)C)C1 | -62.4
O=C(NCc1ccco1)[C@@H]1CC[C@@H]2[C@@H](CCN2Cc2ccc(F)cc2)O1 | 67.2
Cc1cc2n(n1)CC(CNC1CCN(CCc3ccccc3)CC1)CN2 (stereo not given) | 68.6
Cc1cc(C(=O)NCc2ccnc(N3CCN(C)CC3)c2)c(C)s1 | 32.2
CCCN(CCC)c1ncc(S(=O)(=O)c2ccc(C)cc2)c(N)n1 | 14.8
CCn1c(=NC(=O)CSCC(=O)Nc2nccs2)sc2ccccc21 | 32.3
CC(c1ccc(F)cc1F)N1CCN(CCC(=O)NC(N)=O)CC1 (stereo not given) | 64
CCCN1CCC(c2nc3ccc(NCc4cccnc4)cn3n2)CC1 | -28.7
COCc1ncn2c1CN(C(=O)c1cccc3cccnc13)CC2 | -90.6
COCCN1CCCC(c2nccnc2-c2cccc(Cl)c2)C1 (stereo not given) | 62.9
Cc1cc(C)n(CC2CN(CC(=O)NCc3ccccn3)CCO2)n1 (stereo not given) | -102
Cc1cc(C(=O)N2CCCC(O)(CN3CCCC3)C2)ccc1Cl (stereo not given) | -21.4
Cc1c[nH]nc1C1CCCN1Cc1ncc[nH]1 (stereo not given) | 34.9
Fc1ccc(CN2CCC3(CC2)CN(c2ccccn2)CCO3)cc1 | 49
COc1ccc2c(c1)OCC(CNc1cc(N)nc(SC)n1)C2 (stereo not given) | -50.7
Cc1cc(=O)n(CC(=O)NC(C)C)c(Nc2ccc(F)c(C)c2)n1 | -47.4
OC1(CN2CCCCC2)CCN(c2ccc(C(F)(F)F)cn2)C1 (stereo not given) | 53.5
COCCN(Cc1sccc1C)C(=O)C1CCCN(C(N)=O)C1 (stereo not given) | -75.6
Cc1nc(C(=O)NCCS(=O)(=O)N2CCCC2)cs1 | -31.8

SMILES | INHIBITION [%]
CC1CCCN(CCNC(=O)c2scnc2Cl)C1 (stereo not given) | -37.9
CC(C)CN1CCCC1c1ccc(C(=O)Nc2cn(C)nn2)s1 (stereo not given) | 52.9
CN1CCN(C2CCN(CCOc3cccc(Cl)c3)CC2)C1=O | -9.24
c1ccc(SCCN2CCCC(Cn3ccnc3)C2)cc1 (stereo not given) | -1.54
FC(F)(F)Cn1cc(NCc2cscn2)cn1 | -19.1
CC(O)CNCc1ccccc1C(F)(F)F (stereo not given) | -46.2
Cc1cnn(CCNCC(O)COc2ccc(Cl)cc2)c1 (stereo not given) | -16.9
N[C@H]1CN(S(=O)(=O)Cc2ccccc2)C[C@@H]1C1CC1 | 55.5
Cc1ccccc1C(C(=O)NCCSC(C)C)N(C)C (stereo not given) | 50.3
O=S(=O)(NCC1CCOC1)N1CCc2ccccc2C1 (stereo not given) | -80.7
CCN1CC(CN(C)Cc2nc(-c3cccc(C)c3)oc2C)CC1=O (stereo not given) | -142
CCCS(=O)(=O)N1CCC2(CC1)CN(CC1CCOC1)c1ccccc12 (stereo not given) | 50.8
CC(CNC1CCN(Cc2ccncc2)CC1)c1ccc(F)cc1F (stereo not given) | 70
CC(Cn1cncn1)NC(=O)N1CC2(CCCC2)c2ccccc21 (stereo not given) | -89
Fc1cccc(OC2CCN(Cc3ncc[nH]3)CC2)c1 | 36.9
COCCCNC(=O)c1cc(C(C)C)nc(N2CCCC2)n1 | -93.7
c1cc(CN(CCCn2ccnc2)Cc2ccoc2)ccn1 | -27
CC(Cn1cccn1)NCc1nc(-c2cccnc2)no1 (stereo not given) | -56
CN1CCOC(CNC(=O)C2(c3cccc(C(F)(F)F)c3)CCCC2)C1 (stereo not given) | 55.9
Cn1nc(N2CCCC(C(=O)Nc3nc4ccccc4[nH]3)C2)ccc1=O (stereo not given) | -105
CN(C)C(=O)Cc1nc(CN2CCOC(Cn3cccn3)C2)cs1 (stereo not given) | -56
Cc1ccc(CN(Cc2ccccn2)C2CC(C)(C)NC(C)(C)C2)s1 | 69.8

SMILES | INHIBITION [%]
CCCOc1ccc(CNc2cncc(-n3cccn3)n2)cc1 | -99.4
CCc1ccc(C(CNC(=O)c2c(C)noc2C)N(C)C)cc1 (stereo not given) | -71.9
Clc1ccc(C(CNCc2ccncc2)n2cccn2)cc1 (stereo not given) | -50.1
O=C(NCc1cccnc1)[C@@H]1C[C@H]2[C@H](CCN2c2ncccn2)O1 | -112
N#Cc1cc(Cl)ccc1N1CCN(C(=O)C2CCC2)CC1 | -75.4
O=C(O)c1ccccc1-n1cnc(CN2CCc3ccccc32)c1 | -68.5
CCc1cc(C(=O)N2Cc3ccccc3OC3(CCOCC3)C2)on1 | -33.7
NCC1Cc2cc(F)cc(-c3cnccn3)c2O1 (stereo not given) | 19.1
Cc1ccc(C(=O)N2CCC(c3n[nH]c(C4CC4)n3)CC2)cc1F | -91.9
CN(Cc1ccccc1)CC(O)Cn1cnc2ccsc2c1=O (stereo not given) | 19
COCC1CC2(CCN(Cc3ccc(C)o3)CC2)CN1C(C)C (stereo not given) | 34.5
Cc1nc(CN2CC(Cc3ccccc3)CC2=O)no1 (stereo not given) | -37.6
CC(Cn1ccnc1)NC(=O)C1(c2ccc(F)cc2)CCCC1 (stereo not given) | -16.4
CN(C)c1cc(C(=O)N2CCCCCC2)ccn1 | -8.55
Cc1nccc(N[C@H]2CN(CCS(C)(=O)=O)C[C@@H]2C2CC2)n1 | -88.4
Cc1cccn2cc(C(=O)N3CCCN(CC4CC4)C(C(C)C)C3)nc12 (stereo not given) | -26.5
CC(C)C(NC(N)=O)C(=O)NCc1ccc(N2CCCC2)nc1 (stereo not given) | -34.4
Cn1cc(CN2CCOCC3(CCN(C4CCOCC4)C3)C2)cn1 (stereo not given) | -41.5
O=C(c1ccncc1)N1CC2(CCNCC2)c2cc(Cl)ccc21 | 60
Cc1ccc(CCN2CCCC23Cc2ccccc2CNC3=O)cc1 (stereo not given) | -15.1
CCCn1ncc(CN(Cc2cccnc2)Cc2ccsc2)c1C | -129
O=C(NCCNc1cccnc1)C(c1cccnc1)N1CCCC1 (stereo not given) | -11.7

From ChEMBL document CHEMBL4513216, “Probing the Open Global Health Chemical Diversity Library for Multistage-Active Starting Points for Next-Generation Antimalarials” (ACS Infect Dis, 2020)
